# Screening results (PubChem BioAssay)
# HepG2 tox = kills HepG2 cells in TGF-b inhibitor counter-screen; HepG2 CAGA-GFP viability, ATP luminescence, 18 h; 410,000 compounds, 0.76% hits; Potency, µM (top dose mostly 46.1 µM), for inactives: at the top dose activity change, negative = cytotoxicity, hits mostly cytotoxic
#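 HepG2 CAGA-GFP cells (1000/well, DMEM with 1% FBS) received compound, then TGF-beta at 500 pg/mL final, and were incubated 18 hours at 37 degrees C. Viability was read by CellTiter-Glo luminescence. Media-only wells were set as complete cell-killing and DMSO as no toxicity.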
# TGFb SMAD3 inh = blocks TGF-b signaling | HepG2 CAGA-GFP TGF-b/SMAD3 reporter, GFP fluorescence, 18 h; TGF-beta stimulated, 500 pg/mL final | Potency, µM (series often up to 46.1 µM), without a hit: at the highest dose activity, negative = inhibition, most hits filed as inhibitors | 410,000 compounds, 1.2% hits | AID 588855; further: on the % scale 0 is the no-effect control and ±100 the full control effect; nearly all actives have a fitted effect of over 65% in size
#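 HEPG2 CAGA-GFP, 1000 cells/well; 2 h settle, 37 C; cpd via pin tool; TGF-b 500 pg/mL final; 18 h, 37 C; GFP imaging ex488/em500-530; %Activity normalised to -TGF-b and +DMSO controls; CRC fit, curve class.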
# HT1080NT lethal = kills 2HG-producing HT-1080-NT fibrosarcoma cells. AID 686970. HT-1080-NT fibrosarcoma viability, CellTiter-Glo ATP luminescence, 48 h. 360,000 compounds, 1.6% hits. Potency, µM (titrated, usually from 46.1 µM), without a hit: at the highest dose activity, negative = less viability, most hits filed as cytotoxic;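 further: NT is the 2HG producing partner of a matched IDH1 knockdown line; 0% = DMSO-treated cells and -100% = media-only wells without cells; nearly all actives have a fitted effect of over 55% in size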
#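 Viability of the 2HG-overproducing fibrosarcoma line after 48 hours of compound exposure at 37 degrees C was determined by luminescence with CellTiter-Glo, and concentration-effect curves were then fitted and categorized.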
# HT1080 IDH1KD tx = kills HT-1080 cells with IDH1 knockdown; HT-1080 IDH1 knockdown viability, ATP luminescence, 48 h; Potency, µM (top dose mostly 46.1 µM), without a hit: at the highest dose activity, negative = toxicity, hits mostly cytotoxic; 360,000 compounds, 2% hits; AID 686971;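 further: 0% = DMSO wells and -100% = cell-free medium wells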
#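 % activity derives from luminescence (CellTiter-Glo), normalised to DMSO and no-cell wells. HT-1080-IDH1KD cells, 750/well, had 48 h compound exposure at 37 °C.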
# DT40 TDP1 CPT = growth inhibition of DT40 Tdp1-/-;hTDP1 cells with camptothecin (screen for TDP1 inhibitors); chicken DT40 Tdp1-/-;hTDP1 cells + 20 nM CPT, ATP luminescence, 48 h; Potency, µM (series often up to 46.2 µM), for the others: top-dose activity change, negative = growth inhibition, most hits filed as inhibitors; 420,000 compounds, 12% hits; further: on the % scale 0 is the no-effect control and ±100 the full control effect; nearly all actives have a fitted effect of over 55% in size
#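 Chicken DT40 Tdp1-/- cells complemented with human TDP1, 400 cells/well, exposed to compounds plus 20 nM camptothecin for at least 48 h at 37 C; viability read as ATP content by CellTiter-Glo luminescence.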
# TDP1 cell noCPT = qHTS for Inhibitors of human tyrosyl-DNA phosphodiesterase 1 (TDP1): qHTS in cells in absence of CPT | DT40 Tdp1-/- hTDP1 cells, no CPT, ATP luminescence, 48 h | Potency, µM (doses to about 46.2 µM), for the others: at the highest dose activity change, negative = growth inhibition, usual class: inhibitors | 420,000 compounds, 15% hits; further: on the % scale 0 is the no-effect control and ±100 the full control effect; nearly all actives have a fitted effect of over 55% in size
#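 Readout: luminescence from CellTiter-Glo after 30 min in the dark at RT. Cells: DT40 Tdp1-/- with stable hTDP1, 400/well. Exposure: compounds alone, ≥48 hr, 37 °C.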
# The depositor's hits bear a star; ? = inconclusive; . = no result given; [ ] = dose if it differs, or a comment. This is a sample that favours compounds with a hit; in the whole collection about 17% have one here. The call rests on the fitted dose curve; in most records, active means well fitted curve in the direction sought with a large enough effect; inconclusive means small, poorly fitted or top-dose-only effect, or another doubt; inactive means no such curve, though single readings can be large; an effect the other way counts as inactive or inconclusive. Potency means the concentration at half of the fitted maximal effect.
SMILES,HepG2 tox,TGFb SMAD3 inh,HT1080NT lethal,HT1080 IDH1KD tx,DT40 TDP1 CPT,TDP1 cell noCPT
O=C(CCS(=O)(=O)c1ccc(F)cc1)Nc1nc(-c2ccncc2)cs1,-42%,?,-16%,0%,13µM*,9.2µM*
O=C(CSc1nc2ccc(Cl)cc2[nH]1)NCc1ccco1,-3%,-5%,-8%,-4%,-22%,?
O=C(/C=C/[C@H]1O[C@@H](n2ccc(=O)[nH]c2=O)[C@H](O)[C@@H]1O)NCc1cccc2ccccc12,2%,-3%,26%,23%,5%,21%
N=c1c(C(=O)NCC2CCCO2)cc2c(=O)n3ccccc3nc2n1Cc1ccccc1Cl (stereo not drawn),-3%,-27%,-9%,2%,1.5µM*,1.3µM*
O=C(NCc1ccccc1)C1CCN(S(=O)(=O)c2cc([N+](=O)[O-])ccc2Cl)CC1,9%,-28%,-5%,-12%,?,-31%
O=C(CCCOc1ccccc1)N1CCN(c2ccccc2)CC1,-5%,0%,-7%,0%,-27%,?
CCCCCCCCN1C(=O)[C@H](CC(=O)NCCc2ccccc2OC)C[C@@]2(C(=O)OC)CC(C)(C)CC=C12,.,.,?,?,21µM*,?
O=C(Nc1cc(S(=O)(=O)N2CCOCC2)ccc1N1CCCC1)c1ccc2c(c1)S(=O)(=O)c1ccccc1C2=O,14%,-14%,0%,-23%,13µM*,?
c1cncc(C2SCCCS2)c1,-12%,0%,1%,0%,-10%,-10%
COc1cc(C(C(=O)NC2CCCCC2)N(Cc2cccs2)C(=O)Cc2c[nH]c3ccccc23)cc(OC)c1OC (stereo not drawn),-5%,?,-19%,-14%,23µM*,21µM*
O=C(Nc1cccc(-c2nc3ccccc3o2)c1)c1cc([N+](=O)[O-])ccc1N1CCOCC1,-12%,-24%,.,.,?,8.2µM*
CCCn1c2ccc(C)cc2c2n[nH]c(=S)nc21,-5%,-3%,-11%,-11%,?,15µM*
CN(CC(=O)NCc1ccc(F)cc1)CC(=O)Nc1ccc(Cl)c(C(F)(F)F)c1,-29%,?,?,?,23µM*,21µM*
N#C/C(=C\c1ccc(N2CCCCC2)o1)C(=O)Nc1cccc(Br)c1,-9%,160%,-8%,-7%,?,7.3µM*
COc1ccc(C(=O)Nc2ccc3oc(-c4cccnc4)nc3c2)cc1OC,-3%,-10%,24%,11%,7.3µM*,?
CCOC(=O)Cn1c(=O)c2c(nc(Br)n2CC(=O)OCC)n(C)c1=O,-17%,0%,7%,-2%,-6%,-5%
Cc1cccc(NC(=O)Cn2c(=O)n(Cc3nc(-c4ccccc4)no3)c(=O)c3ccccc32)c1,-31%,-28%,.,.,-29%,?
O=C(NC1CCCCC1)C(c1ccc2ncccc2c1)N(Cc1ccccc1)C(=O)c1ccc2c(c1)OCCO2 (stereo not drawn),-25%,?,?,-1%[9.24 µM],13µM*,?
CCc1ccccc1N(c1nc(-c2ccc(OC)c(OC)c2)no1)c1nc(-c2ccc(OC)c(OC)c2)no1,-14%,6%,.,.,2%,6%
Cc1ccc(NC(=O)Cn2nnc(C(=O)NCc3cccs3)c2N)c(C)c1,-19%,12%,-23%,?,-8%,17%
CCCCN1C(=O)C(CC(=O)NCc2ccco2)CC(C(=O)N(C)C)=C1C (stereo not drawn),7%,16%,5%,7%,5%,0%
CC(=O)N1c2ccc(S(=O)(=O)NCC3CCC(C(=O)Nc4cc(C)ccn4)CC3)cc2CC1C (stereo not drawn),-13%,?,?,?,18µM*,16µM*
CCC(=O)NC(=S)Nc1cccc(NC(=O)c2ccccc2)c1,-16%,-14%,-13%,1%,6%,2%
CCC(=NCCc1c(C)[nH]c2ccc(OC(F)(F)F)cc12)C1=C(O)CC(c2ccccc2)CC1=O (stereo not drawn),-10%,?,4.1µM*,5.8µM*,4.6µM*,5.8µM*
CC[C@@H]1C/C=C\Cc2ccccc2[C@@H](C(=O)C[C@H](O)CC(C)=O)OC1=O,2%,2%,4%,4%,15%,-4%
SMILES,HepG2 tox,TGFb SMAD3 inh,HT1080NT lethal,HT1080 IDH1KD tx,DT40 TDP1 CPT,TDP1 cell noCPT
CC(CNC(=O)C1CCCN(S(=O)(=O)N2CCOCC2)C1)c1ccccc1 (stereo not drawn),-10%,-14%,19%,16%,1%,12%
O=C(CSc1nnc(Cc2cccs2)n1-c1ccc(Cl)cc1)NCc1ccc2c(c1)OCO2,0%,-6%,4%,5%,-7%,-20%
Cc1ccccc1NC(=S)N(Cc1cccnc1)Cc1ccccc1Cl,-29%,-2%,-22%,-17%,16%,-28%
O=C(Nc1ccncc1)c1ccc(Cl)cc1,-16%,4%,6%,3%,?,-26%
N#Cc1nc(-c2ccc(F)cc2)oc1N1CCCC1,38%,13%,12%,9%,7.3µM*,21µM*
CCOc1cc(/C=C2/C(=N)N3C(=NC2=O)SN=C3S(C)(=O)=O)ccc1OS(=O)(=O)c1ccccc1,-19%,0%,0%,-2%,?,21µM*
Cc1cccc(-c2noc(CNC(=O)Nc3ccc(F)cc3)n2)c1,-23%,-26%,17%,22%,-29%,0%
C#CCCOC(=O)N1C2=NC(C(=O)OC)=C(C(=O)OC)[C@@H]3N(C)c4ccccc4[C@]23C[C@H]1CO,15%,26%,-8%,-12%,-20%,-8%
O=C(Nc1cnccn1)C1c2ccccc2Oc2ccccc21,0%,11%,-1%,1%,-7%,-1%
COc1ccc(-c2cccc(C3CC=CC4C3C(=O)N(Cc3ccccc3)C4c3ccc(OC)c(Cl)c3)c2)cc1 (stereo not drawn),-9%,-6%,-13%,-12%,21µM*,13µM*
O=C(COc1ccc(F)cc1)Nc1nc(-c2cccnc2)cs1,-14%,0%,10%,4%,?,?
COc1ccc(NC(=O)Cn2cnc3sc(C)c(S(=O)(=O)N4CCN(c5ccccc5OC)CC4)c3c2=O)cc1OC,-1%,-4%,.,.,5%,0%
Cc1cccc(-c2cnc(C(O)c3ccc(-c4ccccc4)cc3)[nH]2)c1 (stereo not drawn),-61%,?,?,?,23µM*,23µM*
OC1(c2cccc(C(F)(F)F)c2)CCN(c2ccc(-c3ccccc3)nn2)CC1,-1%,0%,0%,6%,-29%,-22%
COc1ccc(C(=O)OCC(=O)c2ccc3c(c2)NC(=O)CO3)cc1OC,-3%,-15%,2%,11%,1%,8%
COc1ccc2sc(N(Cc3cccnc3)C(=O)c3cccs3)nc2c1,2%,-15%,.,.,21µM*,18µM*
COc1ccc(CN2C[C@@H](CO)O[C@@H](n3cnc4c(NC5CC5)ncnc43)C2)cc1,-3%,16%,3%,8%,?,?
